# Assay outcomes from PubChem BioAssay.
# Only some compounds are listed: those with a hit (about 12% of all), similar ones and a draw of the others.
# HP1b binding inh = HP1-beta chromodomain-methylated histone interaction inhibition; P83916; AlphaScreen HP1-beta / biotin-H3K9me3 peptide binding; Potency, µM (highest dose often 114 µM), for the others: at the highest dose activity change, negative = inhibition, usual class: inhibitors; 390,000 compounds, 0.56% hits; AID 540317; note: potency is the fitted concentration of half-maximal effect; nearly all actives have a fitted effect of over 70% in size
#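 AlphaScreen: HP1-beta (50 nM) preformed 30 min with biotin-H3(1-18)K9me3 peptide (50 nM) in PBS pH 7.4, 0.01% Tween-20. Compound added for 30 min at RT, then streptavidin donor/nickel chelate acceptor beads (10 ug/mL) for 30 min.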
# G9a block = G9a (human) methyltransferase inhibition | Potency, µM (doses to about 102 µM), for the others: at the highest dose activity, negative = inhibition, usual class: inhibitors | G9a H3K9 monomethylation, AlphaScreen, 2 h | Q96KQ7 | AID 504332 | 350,000 compounds, 8.8% hits; note: potency is the fitted concentration of half-maximal effect; % is set by controls: 0 for no effect and ±100 for the full control effect; nearly all actives have a fitted effect of over 75% in size
# Target sequence (Q96KQ7 913-1193 limits assumed): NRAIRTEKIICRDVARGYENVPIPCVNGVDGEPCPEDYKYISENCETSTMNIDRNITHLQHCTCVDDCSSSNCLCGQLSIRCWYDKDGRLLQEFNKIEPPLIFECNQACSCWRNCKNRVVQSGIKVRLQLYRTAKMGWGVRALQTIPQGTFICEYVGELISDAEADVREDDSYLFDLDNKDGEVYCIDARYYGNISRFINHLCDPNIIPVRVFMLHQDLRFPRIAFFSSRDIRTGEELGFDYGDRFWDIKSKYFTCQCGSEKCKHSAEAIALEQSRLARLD
#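 Chemiluminescent proximity detection of H3K9 monomethylation, read after 10 min bead incubation in the dark. Reaction: 20 nM G9a, 500 nM biotin-H3K9 peptide, 20 uM SAM cofactor, 2 h, room temperature, following 15 min enzyme-compound preincubation.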
# PI5P4Ka inh = inhibitors of human PI5P4K alpha; P48426; PI5P4Kalpha enzyme, ADP-Glo luminescence, 60 min; stronger effect = lower value; max response, %; 330,000 compounds, 1.2% hits; AID 652105; active = max response of -50% or lower; inconclusive = between -30% and -50%; inactive = -30% or higher; note: value at the top dose of about 77 µM; % is set by controls: 0 for no effect and ±100 for the full control effect
# Target sequence (P48426 whole entry, looked up): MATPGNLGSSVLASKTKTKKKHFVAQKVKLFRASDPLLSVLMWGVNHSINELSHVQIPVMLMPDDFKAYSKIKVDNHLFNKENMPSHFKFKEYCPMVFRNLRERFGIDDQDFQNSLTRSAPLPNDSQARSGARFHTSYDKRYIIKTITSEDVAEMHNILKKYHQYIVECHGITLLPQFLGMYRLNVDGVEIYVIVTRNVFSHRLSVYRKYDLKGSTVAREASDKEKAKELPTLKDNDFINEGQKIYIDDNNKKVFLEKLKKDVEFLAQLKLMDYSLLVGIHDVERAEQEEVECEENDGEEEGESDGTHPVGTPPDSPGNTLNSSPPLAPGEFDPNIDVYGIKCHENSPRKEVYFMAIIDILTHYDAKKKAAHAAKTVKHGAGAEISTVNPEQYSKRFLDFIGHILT
#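 Quantitative HTS of the MLSMR library against PI5P4Kalpha with substrate. ATP added last at 5 microM final; room temperature, 60 minutes. Remaining ATP depleted, ADP converted and read as luminescence.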
# PLK1 PBD block = inhibitors of human PLK1 polo-box domain binding; P53350; Plk1 PBD binding of FITC phosphopeptide, fluorescence polarization; Potency, µM, for inactives: max response, negative = inhibition, actives largely listed as inhibitors; 360,000 compounds, 2.8% hits; AID 720504; note: potency is the fitted concentration of half-maximal effect; series mostly up to about 57 µM; % is set by controls: 0 for no effect and ±100 for the full control effect; nearly all actives have a fitted effect of over 65% in size
# JMJD2A Tudor = inhibitors of human JMJD2A Tudor domain. AlphaScreen JMJD2A-Tudor / H3K4me3 peptide binding. Potency, µM (top dose mostly 114 µM), for the others: at the top dose activity change, negative = inhibition, usual class: inhibitors. 390,000 compounds, 4.4% hits; note: potency is the fitted concentration of half-maximal effect; % is set by controls: 0 for no effect and ±100 for the full control effect; nearly all actives have a fitted effect of over 50% in size
# BAZ2B inh = BAZ2B (human) inhibition. Q9UIF8. AlphaScreen BAZ2B-H3K14Ac peptide displacement. Potency, µM (top dose mostly 114 µM), inactives show at the top dose activity change, negative = inhibition, usual class: inhibitors. 360,000 compounds, 4.4% hits. AID 504333; note: potency is the fitted concentration of half-maximal effect; % is set by controls: 0 for no effect and ±100 for the full control effect; nearly all actives have a fitted effect of over 60% in size
#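 Complex of BAZ2B and biotin-H3K14Ac (50 nM apiece) forms over 30 min at RT, then faces library compounds up to 110 uM for another 30 min; AlphaScreen beads added, 20 min dark incubation, luminescence read.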
# The depositor's hits bear a star; ? = inconclusive; nt = not tested or not shown; [ ] = remark or other dose. Unless noted, calls come from the whole dose curve; as a rule, active = well fitted curve in the direction sought with a large enough effect; inconclusive = small, poorly fitted or top-dose-only effect, or another doubt; inactive = no such curve, though single readings can be large; an effect the other way counts as inactive or inconclusive.
SMILES,HP1b binding inh,G9a block,PI5P4Ka inh,PLK1 PBD block,JMJD2A Tudor,BAZ2B inh
CCCOc1ccc(Cl)cc1CNc1ccccc1,52.4%,205.8%,-1.9,16.8µM*,57.0%,35.3%
CCC1(C(N)=O)CC2C=CC1C2 (configuration not stated),5.4%[57 µM],nt,0.9,-2.3%,-8.3%,nt
O=C(Cc1ccccc1[N+](=O)[O-])N1CCOCC1,30.4%,23.6%[59 µM],-0.6,-9.2%,-5.6%,6.9%
CCc1ccc(OCc2nnc(-c3ccccc3Br)o2)cc1,83.8%,?,0.2,29.9µM*,83.5%,144.1%
CCN(CC)CCNc1ccc(CO)c2oc3ccccc3c(=O)c12,nt,nt,1.2,1.0%,nt,nt
CCn1c(=S)sc2nc(C)sc21,-33.3%,nt,nt,21.2µM*,-26.2%,nt
COc1cc(/C=N/NC(=O)CCn2cnc(-c3ccccc3)c2-c2ccccc2)ccc1O,?,44.7µM*,0.4,1.7%,56.2µM*,44.7µM*
Cc1ccc(C)c(S(=O)(=O)N2CCN(c3ncccn3)CC2)c1,96.1%,35.2%,-2.4,-7.0%,-4.5%[11.4 µM],-0.9%
O=C(NC1CCN(Cc2ccccc2)CC1)c1cn(-c2ccccc2)nc1-c1cccnc1,-0.4%,-4.0%,-3.1,-1.8%,-22.1%,4.0%
COc1cccc(N2CCN(C(=O)c3ccc(CS(=O)c4ccccc4Cl)o3)CC2)c1 (configuration not stated),25.8%,21.7%,4.5,-22.9%,-22.0%,?
CCc1nnc(N/N=C/c2cccs2)n1N,34.6%,50.1µM*,-11.0,-7.7%,-12.0%,-6.3%
CCOc1ccc(N(CC(=O)NC2CCCCCC2)S(=O)(=O)c2c(C)noc2C)cc1,28.9%,4.6%,1.8,-13.8%,-15.9%,-2.1%
Cc1ccc(S(=O)(=O)N(CC(=O)Nc2ccccc2-c2ccccc2)c2ccc(C)cc2C)cc1,3.7%,22.7%,28.9,-10.1%,-23.0%,-0.6%
Cn1cc[nH]c1=S,16.0%,44.7µM*,2.0,-3.8%,?,-22.7%
CCOc1cc(N2CCOCC2)c(OCC)cc1NC(=O)c1ccc2ncsc2c1,12.8%,4.1%[12.7 µM],2.2,-14.7%,-27.1%,-38.4%
COc1ccc(CCCc2nnc(SCC(=O)Nc3cccc(F)c3C)o2)cc1,37.7%,-50.2%[59 µM],nt,nt,?,-4.6%
COc1ccc(COC[C@H](C)[C@H](O)[C@@H](C)[C@H]2OC(=O)[C@@H]2C)cc1,22.0%,nt,0.9,-17.3%,-7.6%,nt
CCC1CCCCN1C(=O)NC(=O)c1ccccc1 (configuration not stated),37.8%,34.7%,-5.5,0.8%,-2.6%,-18.0%
Cc1nc(C)n(CC(C)C(=O)N2CCN(S(=O)(=O)c3ccccc3)CC2)n1 (configuration not stated),-12.9%,12.5%,-2.3,1.4%,7.0%,7.7%
CCc1sc(/C=C(/C#N)C(N)=S)cc1[N+](=O)[O-],?,12.6µM*,-83.3*,5.32µM*,?,?
COc1ccc(N(CC(=O)NC2CCS(=O)(=O)C2)S(=O)(=O)c2ccc(Cl)c(Cl)c2)cc1 (configuration not stated),7.4%,50.1µM*,7.2,-2.7%,-13.3%,13.7%
CSc1nc(O)c(C(c2ccc(O)cc2)c2c(O)nc(SC)[nH]c2=O)c(=O)[nH]1,?,10µM*,?,?,-6.3%,?
Cc1cc(SCC(=O)c2ccccc2)nc(=O)[nH]1,-7.3%,22.4µM*,?,?,-30.8%,-22.4%
CCN(CC)C(=O)c1nn(-c2ccc(OC)cc2)c(=O)c2c(N)scc12,nt,nt,nt,nt,56.2µM*,nt
COCCSc1nnc(NC(=O)C2CC(=O)N(c3ccc(OC)cc3)C2)s1 (configuration not stated),41.9%,17.2%[59 µM],-2.6,-3.0%,-0.4%,-12.3%
SMILES,HP1b binding inh,G9a block,PI5P4Ka inh,PLK1 PBD block,JMJD2A Tudor,BAZ2B inh
CC(=O)N1CCOc2ccc(S(=O)(=O)Nc3ccc(C)cn3)cc21,55.3%,-9.7%,-0.9,-17.5%,-13.5%,3.2%
S=c1[nH]nc(-c2ccc(Cl)cc2Cl)n1-c1ccc2c(c1)OCCO2,?,2.51µM*,-16.0,26.7µM*,79.4µM*,-29.4%
Cc1ccc2c(c1)c1c(c(=O)n(-c3cccc(Cl)c3)c(=O)n1CC(=O)NCC1CCCO1)n2C (configuration not stated),58.0%,?,nt,nt,-11.0%,-1.2%
COc1ccc(-c2cc(N)n(S(=O)(=O)c3c(F)c(F)c(F)c(F)c3F)n2)cc1OC,14.9%,-16.3%[59 µM],nt,1.19µM*,-30.8%,?
COc1ccc2[nH]c3c(c2c1)CCN1C(=O)C(CC(=O)NCc2ccc(OC)c(OC)c2)C[C@H](C(=O)N2CCOCC2)[C@@]31C (some centres not stated),31.3%,nt,-19.0,26.7µM*,-30.2%,nt
CCc1ccc(NC(=O)Cc2ccc(-n3cccc3)cc2)cc1,21.6%,-12.7%,3.7,-1.5%,-12.8%[57.1 µM],0.5%
COc1ccc(N(C)C(=O)Nc2ccc3nsnc3c2)cc1,52.6%,-30.3%,0.1,-8.0%,-2.8%,-12.3%
COC(=O)c1ccc(C)c(NC(=O)CCc2cc(OC)c(OC)c(OC)c2)c1,19.1%,44.7µM*,3.1,-4.5%,8.4%,-2.0%
Cc1ccc(C)c(-n2sc3ccc(F)cc3c2=O)c1,-25.5%,-0.6%[0.501 µM],-84.7*,2.12µM*,14.1µM*,17.8µM*
COc1ccc(C(=O)NC(c2ccccc2Cl)c2cc(Cl)c3cccnc3c2O)cc1 (configuration not stated),27.2%,20.1%[59 µM],nt,nt,?,8.5%
CCOc1ccccc1NC(=O)NCCN1CCCCC1,16.0%,12.6%,0.5,-3.1%,-11.0%,-2.9%
O=C1CCc2cc(S(=O)(=O)Nc3ccc(F)c(Cl)c3)ccc2N1,nt,nt,nt,nt,0.7%,nt
Cc1cc(C(=O)N2CCCC(N3CCN(c4ccc(F)cc4)CC3)C2)c(C)o1 (configuration not stated),0.9%,-15.2%,-12.3,26.7µM*,?,?
COc1ccccc1NS(=O)(=O)c1cc(N)ccc1N1CCCCC1,-26.7%,3.98µM*,0.4,2.99µM*,56.2µM*,?
COc1ccc(N(CC(=O)NCCSCc2ccccc2Cl)S(C)(=O)=O)cc1Cl,15.6%,16.5%,9.3,-8.7%,-18.2%,-3.0%
Cc1ccc(C(=O)N2CCn3c4c(c5cc(C)ccc53)CCCC42)cc1 (configuration not stated),-21.7%,11.2µM*,nt,nt,?,14.1µM*
COc1ccc(-c2cc(-c3n[nH]c(=S)n3-c3cccc4ccccc34)[nH]n2)cc1,?,35.5µM*,-27.1,-16.8%,?,?
CCCCCCc1nc(C(N)=O)c2[nH]c(=O)n(-c3ccccc3F)c2n1,29.2%,-6.0%,-12.4,-22.2%,-9.1%,-0.4%
CCN(C(=O)c1nn(C)c2c1CSc1ccccc1-2)c1cccc(C)c1,68.4%,-2.6%[59 µM],nt,nt,-3.0%,4.8%
CCC(NC(=S)NC1CCCCC1)c1ccc(C)cc1 (configuration not stated),nt,nt,nt,nt,nt,-29.9%
Cc1cccc(C)c1NC(=O)CSc1nnc(-c2ccco2)c(-c2ccco2)n1,50.1µM*,18.5%[0.501 µM],-69.1*,18.9µM*,25.1µM*,2.51µM*
COc1ccc(-c2nn(-c3ccccc3)cc2CNC[C@H]2O[C@@H](n3cnc4c(=O)[nH]c(N)nc43)[C@H](O)[C@@H]2O)cc1,nt,nt,19.1,1.2%,nt,nt
N/C(=N\OC(=O)c1csnn1)c1ccc(C(F)(F)F)cc1,-19.7%,17.8µM*,-1.9,-7.0%,-5.0%,-0.9%
O=C(O)C1Oc2cc3ccccc3cc2O1,?,44.7µM*,-3.0,?,?,-23.4%
CCOCCCn1c(=O)c2ccccc2n2c(=S)[nH]nc12,-13.4%,10µM*,8.8,4.8%,3.98µM*,-24.5%
